Measurements taken from PubChem BioAssay (EPA / NIEHS).
Calls of active or inactive are those of the source. How the source made its calls: active means hit-call score of the fitted dose curve at least 0.9, where 1 is the maximum; inactive means score below 0.9.

Columns and labels:
Details in all cases: mRNA level, 48 h; actives raise or lower the signal
[1] = read-out: CYP4A11 (gene 1579); assay: LTEA_HepaRG_CYP4A11: Life Technologies and Expression Analysis (LTEA) Assay for CYP4A11 using HepaRG (AID 2283486)
In short: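 Readout is CYP4A11 transcript level by qRT-PCR, normalized to three housekeeping genes and fitted bidirectionally against 0.5% DMSO. Human HepaRG cells were treated 48 h, in duplicate, with an 8-point half-log series topping at 100 uM.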

[2] = read-out: Cytochrome P450 3A4 (Homo sapiens) (UniProt P08684); assay: LTEA_HepaRG_CYP3A4: Life Technologies and Expression Analysis (LTEA) Assay for CYP3A4 using HepaRG (AID 2283487)
In short: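 Differentiated HepaRG cells in serum-free induction medium exposed in duplicate for 48 h to 8 half-log concentrations up to 100 uM in 0.5% DMSO. CYP3A4 mRNA measured by qRT-PCR normalized to ACTB, GAPDH and POLR2A; bidirectional fit versus DMSO.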

[3] = read-out: DNA damage-inducible transcript 3 (DDIT3), DDIT3 (gene 1649); assay: LTEA_HepaRG_DDIT3: Life Technologies and Expression Analysis (LTEA) Assay for DNA damage-inducible transcript 3 (DDIT3) using HepaRG (AID 2283488)
In short: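 HepaRG cells, 48 h after plating, exposed 48 h in serum-free induction medium to 8 half-log concentrations up to 100 uM in 0.5% DMSO, in duplicate. DDIT3 mRNA measured by TaqMan qRT-PCR, normalized to ACTB, GAPDH and POLR2A. Fitted bidirectionally against DMSO.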

[4] = read-out: Pro-epidermal growth factor (Homo sapiens) (UniProt P01133); assay: LTEA_HepaRG_EGF: Life Technologies and Expression Analysis (LTEA) Assay for Epidermal growth factor (EGF) using HepaRG (AID 2283489)
In short: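 EGF transcript measured by Fluidigm TaqMan qRT-PCR with three housekeeping genes for normalization, 48 h after dosing HepaRG cultures in duplicate (top 100 uM, half-log steps, 0.5% DMSO vehicle). Gain or loss relative to DMSO fitted.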

[5] = read-out: Early growth response protein 1 (EGR1) transcription factor, EGR1 (gene 1958); assay: LTEA_HepaRG_EGR1: Life Technologies and Expression Analysis (LTEA) Assay for Early growth response protein 1 (EGR1) transcription factor using HepaRG (AID 2283490)
In short: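 Differentiated human HepaRG cells in serum-free induction medium were exposed in duplicate for 48 h to eight concentrations (top 100 uM, half-log steps) in 0.5% DMSO. EGR1 mRNA was quantified by qRT-PCR, normalized to ACTB, GAPDH and POLR2A, and fitted bidirectionally versus DMSO.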

[6] = read-out: Ezrin (EZR), EZR (gene 7430); assay: LTEA_HepaRG_EZR: Life Technologies and Expression Analysis (LTEA) Assay for Ezrin (EZR) using HepaRG (AID 2283491)
In short: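 Differentiated human HepaRG cells, 48 h after plating, were exposed in serum-free induction medium for 48 hours to eight half-log concentrations up to 100 uM in 0.5% DMSO. EZR mRNA was measured by TaqMan qRT-PCR, normalized to ACTB, GAPDH and POLR2A, and fitted bidirectionally against DMSO.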

[7] = read-out: Cytochrome P450 3A7 (Homo sapiens) (UniProt P24462); assay: LTEA_HepaRG_CYP3A7: Life Technologies and Expression Analysis (LTEA) Assay for CYP3A7 using HepaRG (AID 2283492)
In short: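 CYP3A7 transcript measured by qRT-PCR (ACTB, GAPDH, POLR2A normalization) after 48 h chemical exposure of HepaRG cells in duplicate. Eight half-log concentrations, maximum 100 uM, 0.5% DMSO vehicle; bidirectional curve fitting against DMSO baseline.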

[8] = read-out: CYP3A5 (gene 1577); assay: LTEA_HepaRG_CYP3A5: Life Technologies and Expression Analysis (LTEA) Assay for CYP3A5 using HepaRG (AID 2283493)
In short: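 HepaRG cells, plated 48 h then in serum-free induction medium, dosed in duplicate for 48 h with eight half-log concentrations up to 100 uM in 0.5% DMSO. Gene mRNA by Fluidigm TaqMan qRT-PCR, normalized to ACTB, GAPDH, POLR2A.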

[9] = read-out: Fatty Acid-Binding Protein 1 (FABP1), FABP1 (gene 2168); assay: LTEA_HepaRG_FABP1: Life Technologies and Expression Analysis (LTEA) Assay for Fatty Acid-Binding Protein 1 (FABP1) using HepaRG (AID 2283494)
In short: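 Differentiated human HepaRG cells were exposed in duplicate for 48 h in serum-free induction medium to 8-point half-log concentration series topping at 100 uM in 0.5% DMSO. FABP1 mRNA measured by TaqMan qRT-PCR, normalized to ACTB/GAPDH/POLR2A; bidirectional fit versus DMSO.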

[10] = read-out: Cytochrome P450 4A22 (Homo sapiens) (UniProt Q5TCH4); assay: LTEA_HepaRG_CYP4A22: Life Technologies and Expression Analysis (LTEA) Assay for Cytochrome P450 4A22 (CYP4A22) using HepaRG (AID 2283495)
In short: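 Gene expression measured by qRT-PCR against three housekeeping genes (ACTB, GAPDH, POLR2A), with gain or loss fitted relative to 0.5% DMSO vehicle. HepaRG cultures received 48 h chemical treatment, top concentration 100 uM, half-log steps, duplicate wells.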

[11] = read-out: Cytochrome P450 7A1 (Homo sapiens) (UniProt P22680); assay: LTEA_HepaRG_CYP7A1: Life Technologies and Expression Analysis (LTEA) Assay for Cytochrome P450 7A1 (CYP7A1) using HepaRG (AID 2283496)
In short: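 HepaRG cells plated 48 h, then switched to serum-free induction medium and exposed in duplicate for 48 h to 8-point half-log series from 100 uM in 0.5% DMSO. CYP7A1 mRNA by qRT-PCR (TaqMan), normalized to ACTB/GAPDH/POLR2A; bidirectional fit versus DMSO.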

[12] = read-out: Glutathione S-Transferase (GSTA2), GSTA2 (gene 2939); assay: LTEA_HepaRG_GSTA2: Life Technologies and Expression Analysis (LTEA) Assay for Glutathione S-Transferase (GSTA2) using HepaRG (AID 2283497)
In short: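 Human HepaRG cells, plated 48 h, then exposed in serum-free induction medium for 48 h to eight half-log concentrations up to 100 uM in 0.5% DMSO, duplicate. GSTA2 mRNA by qRT-PCR, normalized to ACTB/GAPDH/POLR2A; bidirectional fit versus DMSO.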

[13] = read-out: Glutamate-cysteine ligase catalytic (GCLC), GCLC (gene 2729); assay: LTEA_HepaRG_GCLC: Life Technologies and Expression Analysis (LTEA) Assay for Glutamate-cysteine ligase catalytic (GCLC) using HepaRG (AID 2283498)
In short: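 Differentiated human HepaRG cells, plated 48 h then switched to serum-free induction medium, were exposed in duplicate for 48 h to 8 half-log concentrations topping at 100 uM in 0.5% DMSO. GCLC mRNA was quantified by qRT-PCR against ACTB, GAPDH and POLR2A.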

[14] = read-out: growth arrest and DNA damage 45 (GADD45G), GADD45G (gene 10912); assay: LTEA_HepaRG_GADD45G: Life Technologies and Expression Analysis (LTEA) Assay for growth arrest and DNA damage 45 (GADD45G) using HepaRG (AID 2283499)
In short: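 GADD45G transcript level by qRT-PCR (housekeeping-normalized: ACTB, GAPDH, POLR2A) after 48 h chemical treatment of a single HepaRG lot in serum-free induction medium; eight-point half-log series up to 100 uM in 0.5% DMSO, duplicates, up- or down-regulation scored.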

[15] = read-out: Glutamate-cysteine ligase regulatory (GCLM), GCLM (gene 2730); assay: LTEA_HepaRG_GCLM: Life Technologies and Expression Analysis (LTEA) Assay for Glutamate-cysteine ligase regulatory (GCLM) using HepaRG (AID 2283500)
In short: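 Differentiated HepaRG cells exposed 48 h in serum-free induction medium to eight half-log concentrations up to 100 uM (0.5% DMSO). GCLM mRNA by TaqMan qRT-PCR, normalized to ACTB, GAPDH and POLR2A; bidirectional fit versus DMSO.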

[16] = read-out: Glutathione S-transferase M3 (GSTM3), GSTM3 (gene 2947); assay: LTEA_HepaRG_GSTM3: Life Technologies and Expression Analysis (LTEA) Assay for Glutathione S-transferase M3 (GSTM3) using HepaRG (AID 2283501)
In short: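 GSTM3 transcript levels came from Fluidigm TaqMan qRT-PCR normalized to three housekeeping genes, fitted in both directions against DMSO. HepaRG cultures received chemicals for 48 h in serum-free induction medium (0.5% DMSO), 8 half-log concentrations up to 100 uM, duplicate.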

[17] = read-out: Heat shock 70 kDa protein 1 (HSPA1A), gene 3303; assay: LTEA_HepaRG_HSPA1A: Life Technologies and Expression Analysis (LTEA) Assay for Heat shock 70 kDa protein 1 (HSPA1A) using HepaRG (AID 2283502)
In short: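 Human HepaRG cells in serum-free induction medium were exposed in duplicate for 48 h to 8 half-log concentrations, highest 100 uM, in 0.5% DMSO. HSPA1A mRNA read by TaqMan qRT-PCR, normalized to ACTB, GAPDH, POLR2A, fitted bidirectionally against DMSO.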

[18] = read-out: Hypoxia-inducible factor 1-alpha (Homo sapiens) (UniProt Q16665); assay: LTEA_HepaRG_HIF1A: Life Technologies and Expression Analysis (LTEA) Assay for Hypoxia-inducible factor 1 (HIF1A) Trancription factor using HepaRG (AID 2283503)
In short: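 Differentiated HepaRG cells in serum-free induction medium exposed 48 h, in duplicate, to 8-point half-log series from 100 uM in 0.5% DMSO. HIF1A mRNA measured by TaqMan qRT-PCR, normalized to ACTB/GAPDH/POLR2A, fitted bidirectionally versus DMSO.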

[19] = read-out: 3-Hydroxy-3-Methylglutaryl-CoA Synthase 2 (HMGCS2), HMGCS2 (gene 3158); assay: LTEA_HepaRG_HMGCS2: Life Technologies and Expression Analysis (LTEA) Assay for 3-Hydroxy-3-Methylglutaryl-CoA Synthase 2 (HMGCS2) using HepaRG (AID 2283504)
In short: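 Readout is HMGCS2 transcript by qRT-PCR, housekeeping-normalised (ACTB/GAPDH/POLR2A) and fitted bidirectionally against 0.5% DMSO. Differentiated HepaRG cells received chemicals 48 h, duplicate wells, eight half-log concentrations topping at 100 uM.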

[20] = read-out: HGF (gene 3082); assay: LTEA_HepaRG_HGF: Life Technologies and Expression Analysis (LTEA) Assay for Hepatocyte Growth Facto (HGF) using HepaRG (AID 2283505)
In short: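 HGF transcript was quantified by TaqMan qRT-PCR against three housekeeping genes after 48 h treatment of HepaRG cells. Exposure ran in duplicate over eight half-log steps topping at 100 uM in 0.5% DMSO vehicle.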

Measured: AC50

Chain of Cytochrome P450 3A7 (Homo sapiens) (P24462 whole entry, looked up): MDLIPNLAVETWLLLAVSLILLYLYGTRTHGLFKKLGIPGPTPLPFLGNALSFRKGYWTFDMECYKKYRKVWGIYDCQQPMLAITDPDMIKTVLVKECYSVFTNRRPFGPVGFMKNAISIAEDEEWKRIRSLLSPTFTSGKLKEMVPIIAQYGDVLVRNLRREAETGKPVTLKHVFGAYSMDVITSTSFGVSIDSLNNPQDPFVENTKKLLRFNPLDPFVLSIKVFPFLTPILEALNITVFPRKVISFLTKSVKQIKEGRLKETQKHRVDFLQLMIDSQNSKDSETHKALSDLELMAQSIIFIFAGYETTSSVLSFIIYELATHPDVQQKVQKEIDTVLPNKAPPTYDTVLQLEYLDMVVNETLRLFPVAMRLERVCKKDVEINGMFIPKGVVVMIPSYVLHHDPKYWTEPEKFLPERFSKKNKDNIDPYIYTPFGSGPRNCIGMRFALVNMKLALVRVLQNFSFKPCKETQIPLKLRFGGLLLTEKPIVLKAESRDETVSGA
Chain of Cytochrome P450 3A4 (Homo sapiens) (P08684 whole entry, looked up): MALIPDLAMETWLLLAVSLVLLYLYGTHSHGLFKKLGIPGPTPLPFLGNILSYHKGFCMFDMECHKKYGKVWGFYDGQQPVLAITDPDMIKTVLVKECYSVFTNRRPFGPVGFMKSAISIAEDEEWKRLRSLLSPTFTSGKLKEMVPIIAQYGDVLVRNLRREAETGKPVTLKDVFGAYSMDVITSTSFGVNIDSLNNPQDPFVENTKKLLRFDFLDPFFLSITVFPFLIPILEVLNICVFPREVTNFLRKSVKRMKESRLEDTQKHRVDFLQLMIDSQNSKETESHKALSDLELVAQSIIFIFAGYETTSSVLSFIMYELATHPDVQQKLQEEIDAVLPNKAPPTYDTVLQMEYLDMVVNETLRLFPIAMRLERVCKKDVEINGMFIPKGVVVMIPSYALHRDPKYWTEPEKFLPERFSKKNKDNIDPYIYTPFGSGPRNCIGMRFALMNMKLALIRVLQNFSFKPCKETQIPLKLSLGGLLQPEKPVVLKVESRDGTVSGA
Chain of Hypoxia-inducible factor 1-alpha (Homo sapiens) (Q16665 whole entry, looked up): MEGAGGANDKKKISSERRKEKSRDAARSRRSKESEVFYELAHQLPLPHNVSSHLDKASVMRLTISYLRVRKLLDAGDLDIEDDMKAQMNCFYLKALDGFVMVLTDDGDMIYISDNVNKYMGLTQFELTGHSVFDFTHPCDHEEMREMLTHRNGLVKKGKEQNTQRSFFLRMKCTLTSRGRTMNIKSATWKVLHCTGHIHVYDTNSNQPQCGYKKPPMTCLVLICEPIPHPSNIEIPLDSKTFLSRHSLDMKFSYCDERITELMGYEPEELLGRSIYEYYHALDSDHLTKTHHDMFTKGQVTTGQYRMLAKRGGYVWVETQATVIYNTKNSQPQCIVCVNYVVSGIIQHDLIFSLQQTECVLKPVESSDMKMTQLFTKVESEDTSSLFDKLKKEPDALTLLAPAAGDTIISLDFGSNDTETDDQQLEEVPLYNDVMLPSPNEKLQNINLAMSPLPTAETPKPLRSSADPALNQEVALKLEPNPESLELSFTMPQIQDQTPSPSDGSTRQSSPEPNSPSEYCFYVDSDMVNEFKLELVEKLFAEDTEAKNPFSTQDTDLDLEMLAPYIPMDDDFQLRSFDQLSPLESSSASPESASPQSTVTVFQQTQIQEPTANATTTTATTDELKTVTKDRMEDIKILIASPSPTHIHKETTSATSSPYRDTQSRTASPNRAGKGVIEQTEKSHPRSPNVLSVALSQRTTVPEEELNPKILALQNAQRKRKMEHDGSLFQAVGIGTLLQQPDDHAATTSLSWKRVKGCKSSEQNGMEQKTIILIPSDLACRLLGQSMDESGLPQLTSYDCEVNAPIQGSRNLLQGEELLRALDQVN

CCCCCCCCCCCCCCOS(=O)(=O)O
inactive: [2] | [3] | [4] | [5] | [6] | [7] | [8] | [9] | [10] | [12] | [13] | [14] | [15] | [16] | [17] | [18] | [19] | [20]
active: [1] 4.9 µM | [11] 23.7 µM

CC(=O)OCC(COC(C)=O)OC(C)=O
inactive: [1] | [2] | [3] | [4] | [5] | [6] | [7] | [8] | [9] | [10] | [11] | [12] | [13] | [14] | [15] | [16] | [17] | [18] | [19] | [20]

COc1ccc(OC(F)(F)F)cc1CN[C@H]1CCCN[C@H]1c1ccccc1
inactive: [6] | [7] | [11] | [14] | [15] | [16] | [18] | [20]
active: [1] 9.12 µM | [2] 91.9 µM | [3] 72.8 µM | [4] 50 µM | [5] 86.6 µM | [8] 78.5 µM | [9] 77.9 µM | [10] 15.8 µM | [12] 5.08 µM | [13] 90.1 µM | [19] 78.8 µM
